# Results: PubChem BioAssay
# Active and inactive are the calls of the source. Cut-off read from the data, not from the text of the source: active = fold change permeability below about 0.7 or above about 1.3; inactive = in between.
# Assay: compounds altering in vitro BBB leakiness – cell-based, FITC-avidin fluorescence, HTS, primary screen (AID 1963498); note: test concentration not given here
# Conditions: brain endothelial barrier, actives lie on both sides
row,SMILES,fold change permeability
1,CC(C)(C)c1ccc(C(O)CCCN2CCC(C(O)(c3ccccc3)c3ccccc3)CC2)cc1 (centres undefined),1.4 (active)
2,O=[N+]([O-])c1ccc(CSc2ncnc3c2ncn3[C@@H]2O[C@H](CO)[C@@H](O)[C@H]2O)cc1,0.8 (inactive)
3,Cc1ccc(Cl)c(Nc2ccccc2C(=O)O)c1Cl,1.3 (active)
4,O=c1[nH]c2cc(Cl)ccc2c(O)c1-c1cccc(Oc2ccccc2)c1,1.4 (active)
5,OC[C@H]1NC[C@H](O)[C@@H](O)[C@@H]1O,1.1 (inactive)
6,NC12CC3CC(CC(C3)C1)C2,0.9 (inactive)
7,CCc1c(C)[nH]c2c1C(=O)C(CN1CCOCC1)CC2 (centres undefined),1 (inactive)
8,CNC[C@H](O)c1ccc(O)c(O)c1,0.8 (inactive)
9,CSc1ccc2c(c1)N(CCC1CCCCN1C)c1ccccc1S2 (centres undefined),1.4 (active)
10,COc1cc2ncnc(Nc3cccc(Br)c3)c2cc1OC,1.1 (inactive)
11,Cc1cc(CN2CCN(c3c(Br)cnc4nc(-c5ccc(N6CCN(C)CC6)cc5)[nH]c34)CC2)no1,1.4 (active)
12,CCCCC[C@H](CC(=O)NO)C(=O)N[C@H](C(=O)N1CCC[C@H]1CO)C(C)C,1.2 (inactive)
13,Clc1ccc(Cn2c(CN3CCCC3)nc3ccccc32)cc1,1.2 (inactive)
14,O=c1[nH]c2cc([N+](=O)[O-])c([N+](=O)[O-])cc2[nH]c1=O,1.2 (inactive)
15,CC(C)NCC(O)COc1ccc(COCCOC(C)C)cc1 (centres undefined),0.8 (inactive)
16,NS(=O)(=O)c1cccc2c1c([N+](=O)[O-])cc1nc(O)c(O)nc12,0.9 (inactive)
17,CCN[C@H]1CN(CCCOC)S(=O)(=O)c2sc(S(N)(=O)=O)cc21,1.5 (active)
18,Cc1nc2ccccn2c(=O)c1CCN1CCC(C(=O)c2ccc(F)cc2)CC1,1.1 (inactive)
19,C[C@]12C=CC(=O)C=C1CC[C@@H]1C2=CC[C@]2(C)[C@@H](C(=O)CN3CCN(c4cc(N5CCCC5)nc(N5CCCC5)n4)CC3)CC[C@@H]12,1.4 (active)
20,Nc1ccn([C@@H]2O[C@H](CO)[C@@H](O)[C@@H]2O)c(=O)n1,1 (inactive)

row,SMILES,fold change permeability
1,CC(N)(C(=O)O)c1ccc(C(=O)O)cc1 (centres undefined),0.9 (inactive)
2,Nc1ncnc2c1nc(Sc1ccc(Cl)cc1)n2C1OC2COP(=O)(O)O[C@@H]2[C@@H]1O (some centres undefined),0.9 (inactive)
3,C[C@H](O)C(=O)C1=Nc2c(nc(N)[nH]c2=O)NC1,0.7 (active)
4,O=C(O)C1=CCCNC1,1 (inactive)
5,COc1cc(/C=C/C(=O)N2CCC=CC2=O)cc(OC)c1OC,1 (inactive)
6,O=C1CCC(c2ccc(-n3ccnc3)cc2)=NN1,1.1 (inactive)
7,O=C(NCCO)c1cccc(-c2cc(Nc3ccc(OC(F)(F)F)cc3)ncn2)c1,1.4 (active)
8,CNC(=O)c1cc2c(cn1)[nH]c1ccccc12,0.8 (inactive)
9,Cc1nc2sccn2c(=O)c1CCN1CCC(=C(c2ccc(F)cc2)c2ccc(F)cc2)CC1,1.9 (active)
10,CCCCCCCC/C=C\CCCCCCCC(=O)O,0.9 (inactive)
11,c1cnc(N2CCN(Cc3ccc4c(c3)OCO4)CC2)nc1,1 (inactive)
12,COc1cc2c(cc1-c1c(C)noc1C)ncc1[nH]c(=O)n([C@H](C)c3ccccn3)c12,1.1 (inactive)
13,CCCCCCC(=O)OC1CC(C)(C)NC(C)(C)C1,0.9 (inactive)
14,NC(Cc1ccc(Cl)cc1)C(=O)O (centres undefined),0.9 (inactive)
15,CC(C)(C)c1ccc(C(=O)Nc2ccc(Nc3ccccc3)cc2)cc1,1 (inactive)
16,NC(N)=NCCC[C@H](NC(=O)[C@@H](N)Cc1ccc(O)cc1)C(=O)O,1.2 (inactive)
17,CN(C)CCC(c1ccc(Cl)cc1)c1ccccn1 (centres undefined),1.1 (inactive)
18,O=C(c1ccc(Br)cc1)N1CC2C3CCC(O3)C2C1 (centres undefined),1.2 (inactive)
19,COc1ccc2c(c1)CC[C@@H]1[C@@H]2CC[C@]2(C)[C@@H](NCCCCCCN3C(=O)CCC3=O)CC[C@@H]12,2.2 (active)
